Results filed as inconclusive are left out. Active and inactive are the calls of the source. The call rests on the fitted dose curve; in most records, active means well fitted curve in the direction sought with a large enough effect in the repeat runs; inconclusive means weak or mixed curves; inactive means no such curve, though single readings can be large; an effect the other way counts as inactive or inconclusive.
What was measured:
[1] = qHTS RealTime-Glo MT Cell Viability Assay in HEK293 cells - 16 hour (AID 1224872); further: top concentration of the series differs between compounds; nearly all actives have a fitted effect of over 50% in size
In short: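 Nonlytic real-time viability readout: viable cells convert prosubstrate to NanoLuc substrate, giving luminescence proportional to live cell number. HEK293, 600 cells/well, compound added after 5 h, continuous culture at 37 C.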

[2] = qHTS RealTime-Glo MT Cell Viability Assay in HepG2 cells - 8 hour (AID 1224873); further: nearly all actives have a fitted effect of over 55% in size
In short: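 HepG2 cells (600/well) mixed with RealTime-Glo MT reagent, settled 5 h at 37 C/5% CO2 before compound addition. Nonlytic NanoLuc luminescence from viable-cell prosubstrate reduction read repeatedly during 40 h treatment at 37 C.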

[3] = qHTS RealTime-Glo MT Cell Viability Assay in HEK293 cells - 40 hour (AID 1224874); settings: RealTime-Glo luminescence; max response: stronger effect = lower value; further: nearly all actives have a fitted effect of over 50% in size
In short: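 Measured as luminescence from the same continuously cultured HEK293 wells at successive time points (0, 8, 16, 24, 32, 40 h) after compound addition. Reagent present from seeding; dosing at 5 h; incubation 37 C.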

[4] = A CellTox Green Cytotoxicity Assay to monitor cytotoxicity in HEK293 cells - 24 hour (AID 1224875); further: series mostly up to about 77 µM; nearly all actives have a fitted effect of over 45% in size
In short: (§1)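 Homogeneous no-lysis format: HEK293 cell suspension mixed with CellTox Green reagent, seeded, incubated 5 h at 37 C/5% CO2, then dosed by pintool with compound in DMSO.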

[5] = qHTS RealTime-Glo MT Cell Viability Assay in HepG2 cells - 32 hour (AID 1224877); further: nearly all actives have a fitted effect of over 55% in size
In short: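 Luminescence read-out: viable HepG2 cells reduce a prosubstrate to a NanoLuc substrate, giving a signal proportional to live cell number. Reads taken at 0, 8, 16, 24, 32 and 40 h of compound exposure at 37 C.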

[6] = A CellTox Green Cytotoxicity Assay to monitor cytotoxicity in HEK293 cells - 40 hour (AID 1224871); further: nearly all actives have a fitted effect of over 45% in size
In short: as §1

[7] = A CellTox Green Cytotoxicity Assay to monitor cytotoxicity in HepG2 cells - 24 hour (AID 1224878); further: nearly all actives have a fitted effect of over 45% in size
In short: (§2)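 Fluorescent DNA-binding dye, 600 HepG2 cells/well, 5 h preincubation then compound in DMSO; same plates read at 0–40 h, 37 C.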

[8] = A CellTox Green Cytotoxicity Assay to monitor cytotoxicity in HepG2 cells - 40 hour (AID 1224879); further: nearly all actives have a fitted effect of over 40% in size
In short: as §2

[9] = A CellTox Green Cytotoxicity Assay to monitor cytotoxicity in HepG2 cells - 16 hour (AID 1224876); further: nearly all actives have a fitted effect of over 45% in size
In short: as §2
On the % scale 0 is the no-effect control and ±100 the full control effect.

COC(=O)c1ccc(C(=O)OC)c(C(=O)OC)c1
inactive: Potency [1] | outcome [2] | max response [3] 1.35% | Potency [4] | Potency [5]

Nc1nc(F)nc2c1ncn2[C@@H]1O[C@H](CO)[C@@H](O)[C@@H]1O
inactive: Potency [6] | Potency [1] | outcome [2] | Potency [4] | Potency [5] | Potency [7] | Potency [8]

CC(C)(C)N(CCO)CCO
inactive: Potency [1] | outcome [2] | max response [3] 0.933% | Potency [4] | Potency [9] | Potency [5] | Potency [7] | Potency [8]

Oc1cc(O)c2c(c1)O[C@H](c1ccc(O)c(O)c1)[C@H](O)C2
inactive: Potency [6] | Potency [1] | outcome [2] | Potency [4] | Potency [9] | Potency [5] | Potency [8]

CCC(C)(C)C1CCC(OC)CC1 (stereo unspecified)
inactive: outcome [2] | max response [3] 21.9% | Potency [4] | Potency [9] | Potency [5] | Potency [7]

C1CCCCCCCCCCC1
inactive: cytotoxicity increase [6] -40.6% [at 15.8 µM] | viability change, negative = cytotoxic [2] -9.68% [at 15.8 µM] | activity change [4] -35.9% [at 15.8 µM, stronger effect = higher value] | cytotoxicity increase [9] -3.96% [at 15.8 µM] | activity change, negative = cytotoxic [5] 12% [at 15.8 µM] | cytotoxicity [7] -7.04% [at 15.8 µM] | cytotoxicity increase [8] -12.7% [at 15.8 µM]

CC(=O)OC(C)(C)C
inactive: Potency [6] | Potency [1] | outcome [2] | max response [3] 8.31% | Potency [4] | Potency [5] | Potency [8]

CN(C)CCn1nnnc1SCC1=C(C(=O)O)N2C(=O)[C@@H](NC(=O)Cc3csc(N)n3)[C@H]2SC1
inactive: Potency [6] | Potency [1] | outcome [2] | max response [3] 13.3% | Potency [4] | Potency [9] | Potency [7] | Potency [8]

NC(CS)C(=O)O (stereo unspecified)
inactive: Potency [6] | Potency [1] | outcome [2] | max response [3] 1.35% | Potency [4] | Potency [9] | Potency [5] | Potency [7] | Potency [8]

NCCNC(=O)c1ccc(Cl)cn1
inactive: Potency [1] | outcome [2] | max response [3] 0.469% | Potency [4] | Potency [9] | Potency [5] | Potency [7] | Potency [8]

O=C1CC2(CCCC2)CC(=O)N1
inactive: Potency [6] | Potency [1] | outcome [2] | max response [3] 3.72% | Potency [4] | Potency [9] | Potency [5] | Potency [7] | Potency [8]

C=CC(=O)N1CCOCC1
inactive: Potency [6] | Potency [1] | outcome [2] | Potency [4] | Potency [9] | Potency [5] | Potency [7] | Potency [8]

C[C@H](O)C(=O)Nc1c(I)c(C(=O)NC(CO)CO)c(I)c(C(=O)NC(CO)CO)c1I
inactive: Potency [6] | Potency [1] | outcome [2] | max response [3] 4.24% | Potency [4] | Potency [9] | Potency [5] | Potency [7] | Potency [8]

CCO[Si](C)(OCC)OCC
inactive: Potency [6] | Potency [1] | outcome [2] | max response [3] 3.57% | Potency [4] | Potency [9] | Potency [5] | Potency [8]

O=C(O)Cc1cc(I)c(Oc2cc(I)c(O)c(I)c2)c(I)c1
inactive: Potency [1] | outcome [2] | Potency [9] | Potency [5] | Potency [7] | Potency [8]

CCCOc1ccccc1-c1nc2n[nH]nc2c(=O)[nH]1
inactive: Potency [1] | outcome [2] | Potency [4] | Potency [9] | Potency [5] | Potency [7] | Potency [8]

CCCCc1ccc(N)cc1
inactive: Potency [6] | Potency [1] | outcome [2] | Potency [4] | Potency [9] | Potency [7] | Potency [8]

COc1ccc(N=[N+]([O-])c2ccc(OC)cc2)cc1
inactive: Potency [6] | Potency [1] | outcome [2] | Potency [4] | Potency [9] | Potency [5] | Potency [7] | Potency [8]

CC1(C)SC(C)(C)SC(C)(C)S1
inactive: Potency [6] | outcome [2]

O=C(O)c1ccccc1-c1ccc(C(F)(F)F)cc1
inactive: Potency [6] | Potency [1] | outcome [2] | max response [3] 7.22% | Potency [4] | Potency [5] | Potency [7] | Potency [8]

N#CCN(CC#N)CCN(CC#N)CC#N
inactive: Potency [6] | Potency [1] | outcome [2] | max response [3] 4.6% | Potency [4] | Potency [9] | Potency [7] | Potency [8]

C=C(C)C(=O)OCCC(C)OC(=O)C(=C)C (stereo unspecified)
inactive: Potency [6] | Potency [1] | outcome [2] | max response [3] 8.52% | Potency [4] | Potency [9] | Potency [7] | Potency [8]

CC(C)c1cccc(C(C)C)c1N
inactive: Potency [1] | outcome [2] | max response [3] -0.332% | Potency [5]

Nc1cc(C(Cl)=C(Cl)Cl)c(S(N)(=O)=O)cc1S(N)(=O)=O
inactive: Potency [6] | Potency [1] | outcome [2] | max response [3] -0.745% | Potency [4] | Potency [9] | Potency [5] | Potency [7] | Potency [8]

OC1OC[C@@H](O)[C@H](O)[C@H]1O (stereo partly specified)
inactive: Potency [1] | outcome [2] | Potency [4] | Potency [9] | Potency [5] | Potency [7] | Potency [8]

C=C[Si](OC)(OC)OC
inactive: Potency [6] | Potency [1] | outcome [2] | max response [3] 16.1% | Potency [4] | Potency [9] | Potency [5] | Potency [7] | Potency [8]

NC1CCN(c2cccc(Cl)n2)CC1
inactive: Potency [6] | Potency [1] | outcome [2] | max response [3] -1.03% | Potency [4] | Potency [5] | Potency [7] | Potency [8]

NS(=O)(=O)c1cc2c(cc1C(F)(F)F)NC(Cc1ccccc1)NS2(=O)=O (stereo unspecified)
inactive: Potency [6] | Potency [1] | outcome [2] | max response [3] -7.67% | Potency [4] | Potency [9] | Potency [5] | Potency [7] | Potency [8]
